Test results taken from PubChem BioAssay (Tox21).
Several values for one entry are separate records, joined by “and”; a condition that tells them apart may be missing. Equal entries are not always repeated. Records with an inconclusive call do not appear. Some compounds were tested as several samples or in several runs, with calls that do not always agree. Activity calls are given as the source filed them. The call rests on the fitted dose curve; in most records, active means well fitted cell-killing curve with a large enough effect in the repeat runs (not every such curve was filed as active); inconclusive means weak or mixed curves, or effect the other way; inactive means no such curve, though single readings can be large or run the other way.

Assay: qHTS assay to identify small molecule antagonists of the farnesoid-X-receptor (FXR) signaling pathway - cell viability counter screen (AID 743221); further: nearly all actives have a fitted effect of over 50% in size
Conditions: FXR-bla HEK293T viability, CellTiter-Glo luminescence, 16 h; series mostly up to 62.6 µM; activity change, negative = cytotoxicity: at the top concentration
Source text: National Center for Advancing Translational Sciences [NCATS]
NIH Chemical Genomics Center [NCGC]
U.S. Environmental Protection Agency [EPA]
National Institutes of Environmental Health Sciences [NIEHS]
National Toxicology Program [NTP]
U.S. Food and Drug Administration [FDA]
The farnesoid-X-receptor (FXR), a nuclear hormone receptor, is highly expressed in liver, intestine, kidney and adrenal cortex. Natural ligands of FXR are the bile acids (Cholic acid, Chenodeoxy cholic acid etc). FXR is an important regulator of diverse metabolic pathways, including the bile acid homeostasis, lipid and glucose metabolisms. FXR regulates the expression of target genes by binding either as a monomer or as a heterodimer with the retinoid X receptor (RXR). Numerous studies have reported that FXR exerts protective function during cholestasis, diabetes, liver regeneration, and cancer. To identify compounds that inhibit FXR signaling, GeneBLAzer FXR-UAS-bla HEK 293T cell line (Invitrogen, Carlsbad, CA) containing a beta-lactamase reporter gene under the control of a UAS response element was used to screen the Tox21 10K compound library. The cytotoxicity of the Tox21 compound library against the FXR-bla cell line was tested in parallel by measuring the cell viability using CellTiter-Glo assay in the same wells.
Tox21 Assay Protocol Summary:
FXR-bla cells were dispensed at 5000 cells/5uL/well in 1536-well black wall/clear bottom plates using a Multidrop Combi (Thermo Fisher Scientific, Waltham, MA) dispenser. After the assay plates were incubated at 37 C and 5% CO2 for 5 h, 23 nL of compounds dissolved in DMSO, positive controls or DMSO only was transferred to the assay plate by a Pintool station (Kalypsys, San Diego, CA), followed by addition of 1 uL Chenodeoxycholic acid (50 uM, final concentration in the wells). The assay plates were incubated at 37C for 16 h. After 1 uL of LiveBLAzerTM B/G FRET substrate was added using a Bioraptr Flying Reagent Dispenser (FRD) workstation (Beckman Coulter, Indianapolis, IN), the plates were incubated at room temperature for 2 h, and fluorescence intensity was measured by an Envision plate reader (PerkinElmer, Shelton, CT). For cell viability readout that measures cytotoxicity, 4uL/well of CellTiter-Glo reagent was added into the assay plates using a Bioraptr FRD. After 30 min incubation at room temperature, the luminescence intensity in the plates was measured using a ViewLux plate reader (PerkinElmer).
On the % scale 0 is the no-effect control and ±100 the full control effect; potency means the concentration at half of the fitted maximal effect.

Row | SMILES | activity change, negative = cytotoxicity | Potency
1 | CCCCS(=O)(=O)Cl | -2.36% (inactive) | 
2 | CCC(=O)c1ccc(Cl)cc1 | 6.94% (inactive) | 
3 | CCOC(=O)CC(SP(=S)(OC)OC)C(=O)OCC (stereo not given) | 2.94% (inactive) | 
4 | CC(=O)OCC1=C(C(=O)O)N2C(=O)[C@@H](N)[C@H]2SC1 | 18.2% [at 29.1 µM] (inactive) | 
5 | CN(C)CCN(C)C | -3.29% (inactive) | 
6 | O=C(Cl)c1ccccc1 | 2.42% [at 81.1 µM] (inactive) | 
7 | CCOP(=O)(CN(CCO)CCO)OCC | 6.68% (inactive) | 
8 | O=c1[nH]oc2c1CCNC2 | 14.6% (inactive) | 
9 | N=C(N)[Se] | -0.71% [at 81.1 µM] (inactive) | 
10 | CCOC(=O)C(Cl)Cc1cc(-n2nc(C)n(C(F)F)c2=O)c(F)cc1Cl (stereo not given) | 19.5% (inactive) | 
11 | O=C(O)CBr | 2.41% (inactive) | 
12 | CS(=O)(=O)c1ccc(C(=O)C2C(=O)CCCC2=O)c(Cl)c1COCC(F)(F)F | 9.73% (inactive) | 
13 | C=CCN1CC[C@]23CCCC[C@H]2[C@H]1Cc1ccc(O)cc13 | -1.78% (inactive) | 
14 | Cc1ccc2c(c1)C1CN(C)CCC1N2 (stereo not given) | -9.11% [at 29.1 µM] (inactive) | 
15 | O=C(Cl)C(Cl)(Cl)Cl | -0.545% [at 81.1 µM] (inactive) | 
16 | COc1ccccc1OC | -0.837% (inactive) | 
17 | C[C@H]1CCCC(=O)CCC/C=C/c2cc(O)cc(O)c2C(=O)O1 |  | inactive
18 | CC(C)NCC(O)c1ccc([N+](=O)[O-])cc1 (stereo not given) | -11.9% (inactive) | 
19 | OP(O)c1ccccc1 | 0.228% [at 81.1 µM] (inactive) | 
20 | NNC(N)=O | -2.12% [at 81.1 µM] (inactive) | 

Row | SMILES | activity change, negative = cytotoxicity | Potency
21 | CN(C)C1CCCCC1 | 6.01% (inactive) | 
22 | C[C@@H](N)[C@@H](O)c1ccccc1 | -2.07% (inactive) | 
23 | Cc1cc(OC(=O)N(C)C)nn1C(=O)N(C)C | 5.92% (inactive) | 
24 | CCCOc1nn(C(=O)NS(=O)(=O)c2ccccc2C(=O)OC)c(=O)n1C | 7.08% (inactive) | 
25 | CC(C)[C@]12CC(=O)[C@H](C)[C@H]1C2 | 18% (inactive) | 
26 | CC(C)N(Cc1ccccc1)C(=O)C(C)(C)C | 4.17% (inactive) | 
27 | O=C(O)C(Cl)Br (stereo not given) | 1.73% [at 81.1 µM] (inactive) | 
28 | CCC(C(N)=O)N1CCCC1=O (stereo not given) | -6.67% (inactive) | 
29 | ClC1=C(Cl)C2(Cl)C(CBr)CC1(Cl)C2(Cl)Cl (stereo not given) |  | inactive
30 | CC(=O)CN(CC(C)=O)N=O | 8.58% (inactive) | 
31 | O=C1C2CC=CCC2C(=O)N1SC(Cl)(Cl)Cl (stereo not given) |  | inactive and 42.9 µM (active)
32 | CCNc1nc(Cl)nc(NC(C)(C)C)n1 | 1.73% (inactive) | 
33 | c1cncc([C@@H]2CCCCN2)c1 | 1.96% (inactive) | 
34 | O=C(NC(O)C(Cl)(Cl)Cl)NC(O)C(Cl)(Cl)Cl (stereo not given) | -0.744% (inactive) | 
35 | COC(=O)c1ccc(CBr)cc1 | -2.08% [at 81.1 µM] (inactive) | 
36 | C1CN2CCC1CC2 | -0.768% (inactive) | 
37 | O=C(Cl)OCc1ccccc1 | -0.222% [at 81.1 µM] (inactive) | 
38 | O=C/C=C/c1ccco1 | 0.474% (inactive) | 
39 | Clc1cc2c(cc1Cl)Oc1cc(Cl)c(Cl)cc1O2 | -5.6% [at 0.275 µM] (inactive) | 
40 | N#CN | -2.4% [at 232 µM] (inactive) | 
